Results published in PubChem BioAssay AID588335 (The Scripps Research Institute Molecular Screening Center, 2011).
The whole screen tested about 360,000 compounds, of which about 4,500 (1.2%) were called active. Shown is part of a subset that was picked to be rich in actives. Values without a mark were called inactive. Rule as the data show it: active = inhibition above about 30%; inactive = the rest.

Assay: GDH-TPI coupling enzyme inhibitors, primary screen, artefact control for M. tuberculosis FBA inhibitor project, biochemical, absorbance, full deck (AID 588335);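 also: 0% = DMSO wells and 100% = wells lacking the enzyme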
Conditions: GDH-TPI coupled enzyme counterscreen, NADH absorbance; at 4.8 µM; active compounds read high

Structure (SMILES)	inhibition
O=C(N/N=C/c1ccsc1)c1cc(O)cc(O)c1	4.09%
CC(C)CNC(=O)C(=O)NCC(c1ccc2c(c1)OCO2)N1CCOCC1 (configuration not stated)	-0.84%
Cc1cc(=O)oc2cc(NC(=O)C3CC(=O)N(Cc4ccccc4)C3)ccc12 (configuration not stated)	19.6%
COc1cccc(/C=C/C(=O)Nc2ccc3c(c2)OCCO3)c1	9.4%
COC(=O)C(C)N=Cc1ccccc1 (configuration not stated)	-1.89%
COc1ccc(CCn2c(NCCCN3CCOCC3)nc3c2c(=O)[nH]c(=O)n3C)cc1	2.26%
COCCCN1C(=O)C(=O)/C(=C(/O)c2ccc(S(=O)(=O)N3CCOCC3)cc2)C1c1ccc(F)cc1 (configuration not stated)	31% (active)
Cc1cc(=O)oc(C)c1C(=O)NCCN(C)Cc1ccccc1	45.1% (active)
CN1CCN(C(=O)/C(=C\c2ccc3c(c2)OCO3)NC(=O)c2cccs2)CC1	13.8%
Cc1ccc(NC(=O)/C(=C\c2ccccc2)NC(=O)c2ccco2)cc1	21.3%
CSc1ccc(/C=C/C(=O)NC23CC4CC(CC(C4)C2)C3)cc1	14.4%
Cc1cc(N(C)C)cc(C)[n+]1[O-]	-1.57%
CCN(CC)c1ccc(C(=O)OCC(=O)c2ccco2)cc1	31.4% (active)
NS(=O)(=O)c1ccc(CNC(=O)c2ccc(Cl)cc2[N+](=O)[O-])cc1	-1.13%
CCOC(=O)C(C)n1cnc2c(nnn2-c2cccc(OC)c2)c1=O (configuration not stated)	-6.44%
O=C(O)c1ccc(N/N=C/c2ccc3ncccc3c2)cc1	34% (active)
CCOC(=O)c1ccccc1NC(=S)N1CCC(C(N)=O)CC1	-2.65%
COc1ccccc1/C=C/C=N/n1c(-c2ccc(Cl)cc2Cl)n[nH]c1=S	34.7% (active)
Oc1ccc(C2Nc3cccc4cccc(c34)N2)cc1	32.9% (active)
O=C(Nc1cccc(F)c1)[C@@H]1CCCN1	-7.69%
COc1cccc(-c2sc3ccc(OC)cc3c2-c2ccc(OCCN3CCCCC3)cc2)c1	0.91%

Structure (SMILES)	inhibition
O=C(NCCN1C(=O)S/C(=C\c2cccnc2)C1=O)c1cccc(OC(F)F)c1	8.86%
Cc1ccc(O)c(CCc2ccccc2)n1	5.82%
O=C(NNS(=O)(=O)c1ccccc1C(F)(F)F)c1cc2ncc(C(F)(F)F)cc2s1	12.3%
C=CCn1c(CCNC(=O)c2cccs2)n[nH]c1=S	-2.53%
N#Cc1c(-c2ccccc2)nc(SCc2cccc(C(F)(F)F)c2)[nH]c1=O	-3.35%
Cc1[nH]n(C)c(=O)c1C(=O)c1c(-c2c(Cl)cccc2Cl)noc1C	10.3%
CC(=O)N1C(C)c2ccccc2C(C)(C)CC12CCCCC2 (configuration not stated)	4.51%
CCOc1nc(OCC)nc(-n2cc(-c3ccccc3)nn2)n1	-5.88%
CCOc1cc2c(Cl)ncnc2c(OCC)c1OCC	2.46%
CC1CCc2c(sc(NC(=O)c3ccc(Cn4cc(Br)cn4)o3)c2C(N)=O)C1 (configuration not stated)	7.5%
CN(C(=O)C1CCN(c2ncnc3c2nc2n3CCCCC2)CC1)C1CCCCC1	-2.53%
COc1ccc(S(=O)(=O)N2CCN(C(=O)c3cccs3)CC2)cc1OC	-5.51%
O=C(CNC(=O)OCc1ccccc1)Oc1cc2oc(=O)cc(-c3ccccc3)c2cc1Cl	31.2% (active)
CC(C)c1cc(C(=O)O)n[nH]1	8.57%
CC(C)c1ccccc1OCC(O)CN(CC(O)COc1cccc2ccccc12)C(C)C (configuration not stated)	6.49%
CC(OC(=O)CNS(=O)(=O)/C=C/c1ccccc1)C(=O)Nc1ccc(S(=O)(=O)N2CCCC2)cc1 (configuration not stated)	-3.69%
CCOc1cc(C2/C(=C(/O)c3ccc(S(=O)(=O)N4CCCCC4)cc3)C(=O)C(=O)N2CCOC)ccc1O (configuration not stated)	0.74%
Cc1ccc(-c2csc(C(C#N)=C(O)CN3CCN(C(=O)c4ccco4)CC3)n2)cc1	21.6%
O=C(Nc1cnccn1)c1cccnc1	-10.2%
COc1cc(Nc2nc3ccc(Cl)cc3n3cnnc23)cc(OC)c1OC	-2.21%
Cc1ccc(C(=O)CN2C(=O)NC3(CCc4ccccc43)C2=O)c(C)c1 (configuration not stated)	-0.34%

Structure (SMILES)	inhibition
Cc1nnc(Sc2nc3c(c(=O)[nH]c(=O)n3C)n2Cc2ccccc2)s1	3.35%
Cc1cccc(C(=O)OCC(=O)NCC(C)C)c1O	2.88%
CN(C)CCCOc1ccc(-c2ccc3nccn3c2)cn1	6.19%
O=C1NC(c2ccccc2)Cc2ccncc21 (configuration not stated)	13.4%
O=C(COc1ccc2c3c(c(=O)oc2c1)CCCC3)NCC(O)c1ccccc1 (configuration not stated)	10.6%
Cc1cc(NCc2ccco2)n2c(nc3ccccc32)c1C#N	8.76%
COCCOC(=O)c1sc(=S)n(CCOC)c1N	11.4%
CCOC(=O)C1=C(O)/C(=C/c2cc(C)n(-c3ccccc3)c2C)N=C1C	2.64%
COc1ccc(N2CCN(CCNC(=O)Nc3cc(Cl)ccc3Cl)CC2)cc1	5%
O=C(CSc1nc(-c2ccco2)cc(C(F)(F)F)n1)N1CCc2ccccc2C1	10.9%
COc1cc(C(=O)N/C(=C\c2cn(C)c3ccccc23)C(=O)N2CCOCC2)cc(OC)c1OC	33.6% (active)
Oc1oc(-c2ccccc2Br)nc1/C=N/c1ccccn1	15.5%
O=C(CNC(=O)C1COc2ccccc2O1)N/N=C/c1cc(Br)c(O)c(Br)c1 (configuration not stated)	33.5% (active)
CN(C)/C=C1/C(=O)Nc2ccccc21	36.4% (active)
COc1cccc(-c2nc3ccc(N4CCN(C)CC4)cc3[nH]2)c1	31.7% (active)
O=C(O)CCn1c(O)c(C=C2N=c3ccccc3=N2)sc1=S	22.8%
CCOC(=O)c1c(C2CC2)csc1NC(=O)CSCc1c(C)noc1C	1.16%
CCOC(=O)[C@H]1CCC[C@@H](NS(=O)(=O)c2ccc(NC(C)=O)cc2)C1	-3.39%
COc1cc(/C=C(\C#N)c2nc3ccccc3[nH]2)ccc1O	31.3% (active)
Cc1cccc(S(=O)(=O)N2CN(CC3CCCO3)c3nc4ccccc4nc32)c1 (configuration not stated)	11.8%
